# From article PMC7862700, “An all-to-all approach to the identification of sequence-specific readers for epigenetic DNA modifications on cytosine”
# Key:
# Assay in all cases: DAPPL (digital affinity profiling via proximity ligation, sequencing); 10 mM Tris-HCl pH 7.5, 50 mM NaCl, 1 mM DTT, 4% glycerol, room temperature, 30 min; GST-TFs on glutathione beads, 16-mer random dsDNA library, 0.1% formaldehyde crosslink after washing; high values mean tight binding
# FEV = target: T1, FEV (Homo sapiens, UniProt Q99581 1-238); settings: protein: recombinant; tags: N-terminal GST; dsDNA, one strand shown
# T1 sequence: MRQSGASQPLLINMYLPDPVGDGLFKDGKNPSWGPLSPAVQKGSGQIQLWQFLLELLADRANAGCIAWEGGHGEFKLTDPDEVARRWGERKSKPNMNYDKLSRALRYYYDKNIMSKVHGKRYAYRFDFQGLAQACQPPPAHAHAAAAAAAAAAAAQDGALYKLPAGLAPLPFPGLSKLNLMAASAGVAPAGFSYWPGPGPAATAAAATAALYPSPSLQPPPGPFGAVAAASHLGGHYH
# Method in brief: (§1)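 Beads coated with glutathione captured GST-fused human transcription factors that had been expressed in yeast, and the factors were then given DNA barcodes and pooled with a tag-only sample. The pools were incubated with 200 nmole of a random double-stranded 16-mer DNA library in Tris/NaCl/DTT/glycerol buffer for 30 min at room temperature, washed, crosslinked with 0.1% formaldehyde and proximity-ligated with BsaI/T4 ligase at 37 °C for 1 h. PCR amplification and Illumina NextSeq500 sequencing came last. Binding signal is each hexamer's read frequency for a factor divided by its frequency for the tag-only sample.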
# ETV5 = ETV5 (Homo sapiens, UniProt P41161 1-510); settings: protein: recombinant; tags: N-terminal GST; dsDNA, one strand shown
# ETV5, sequence (P41161 whole entry): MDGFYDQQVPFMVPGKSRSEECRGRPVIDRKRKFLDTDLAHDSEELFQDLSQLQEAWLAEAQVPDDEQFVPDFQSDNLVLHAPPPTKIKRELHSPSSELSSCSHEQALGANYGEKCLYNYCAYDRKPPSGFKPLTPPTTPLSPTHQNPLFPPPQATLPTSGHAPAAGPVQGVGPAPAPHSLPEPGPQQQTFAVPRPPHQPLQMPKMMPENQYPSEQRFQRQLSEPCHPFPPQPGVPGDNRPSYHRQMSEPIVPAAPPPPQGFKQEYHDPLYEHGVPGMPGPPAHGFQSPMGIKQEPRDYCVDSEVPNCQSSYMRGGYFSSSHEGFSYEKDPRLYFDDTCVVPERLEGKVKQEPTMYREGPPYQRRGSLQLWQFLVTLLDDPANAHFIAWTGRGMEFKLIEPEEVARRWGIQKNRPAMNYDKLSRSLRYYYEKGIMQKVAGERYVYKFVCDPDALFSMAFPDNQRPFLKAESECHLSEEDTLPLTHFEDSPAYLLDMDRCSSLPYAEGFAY
# Method in brief: as §1
# HSF1 = HSF1 (Homo sapiens, UniProt Q00613 1-529); settings: protein: recombinant; tags: N-terminal GST; chain copies: 3; dsDNA, one strand shown
# HSF1, sequence (Q00613 whole entry): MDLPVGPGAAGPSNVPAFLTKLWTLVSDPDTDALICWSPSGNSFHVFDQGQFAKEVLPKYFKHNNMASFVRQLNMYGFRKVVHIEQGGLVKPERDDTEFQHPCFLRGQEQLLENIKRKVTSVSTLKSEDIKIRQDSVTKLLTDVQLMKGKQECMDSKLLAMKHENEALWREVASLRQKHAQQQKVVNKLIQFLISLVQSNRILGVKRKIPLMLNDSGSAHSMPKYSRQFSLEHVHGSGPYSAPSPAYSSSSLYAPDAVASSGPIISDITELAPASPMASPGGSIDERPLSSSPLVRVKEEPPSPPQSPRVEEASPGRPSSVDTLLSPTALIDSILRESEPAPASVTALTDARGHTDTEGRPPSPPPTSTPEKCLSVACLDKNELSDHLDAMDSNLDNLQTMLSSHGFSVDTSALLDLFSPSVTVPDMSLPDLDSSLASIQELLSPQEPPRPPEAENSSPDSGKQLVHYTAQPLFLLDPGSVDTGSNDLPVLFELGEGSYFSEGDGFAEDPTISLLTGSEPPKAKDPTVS
# Method in brief: as §1
# SPIC = target: T2, SPIC (Homo sapiens, UniProt Q8N5J4 1-248); settings: protein: recombinant; tags: N-terminal GST; dsDNA, one strand shown
# T2 sequence: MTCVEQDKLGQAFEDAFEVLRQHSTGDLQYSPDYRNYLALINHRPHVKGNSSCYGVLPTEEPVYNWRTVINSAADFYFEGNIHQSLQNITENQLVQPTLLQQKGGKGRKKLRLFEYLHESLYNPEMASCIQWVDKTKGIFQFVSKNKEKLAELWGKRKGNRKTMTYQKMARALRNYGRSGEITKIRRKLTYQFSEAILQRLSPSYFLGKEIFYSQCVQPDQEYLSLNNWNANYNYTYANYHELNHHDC
# Method in brief: as §1
# ELF4 = ELF4 (Homo sapiens, UniProt Q99607 1-663); settings: protein: recombinant; tags: N-terminal GST; dsDNA, one strand shown
# ELF4, sequence (Q99607 whole entry): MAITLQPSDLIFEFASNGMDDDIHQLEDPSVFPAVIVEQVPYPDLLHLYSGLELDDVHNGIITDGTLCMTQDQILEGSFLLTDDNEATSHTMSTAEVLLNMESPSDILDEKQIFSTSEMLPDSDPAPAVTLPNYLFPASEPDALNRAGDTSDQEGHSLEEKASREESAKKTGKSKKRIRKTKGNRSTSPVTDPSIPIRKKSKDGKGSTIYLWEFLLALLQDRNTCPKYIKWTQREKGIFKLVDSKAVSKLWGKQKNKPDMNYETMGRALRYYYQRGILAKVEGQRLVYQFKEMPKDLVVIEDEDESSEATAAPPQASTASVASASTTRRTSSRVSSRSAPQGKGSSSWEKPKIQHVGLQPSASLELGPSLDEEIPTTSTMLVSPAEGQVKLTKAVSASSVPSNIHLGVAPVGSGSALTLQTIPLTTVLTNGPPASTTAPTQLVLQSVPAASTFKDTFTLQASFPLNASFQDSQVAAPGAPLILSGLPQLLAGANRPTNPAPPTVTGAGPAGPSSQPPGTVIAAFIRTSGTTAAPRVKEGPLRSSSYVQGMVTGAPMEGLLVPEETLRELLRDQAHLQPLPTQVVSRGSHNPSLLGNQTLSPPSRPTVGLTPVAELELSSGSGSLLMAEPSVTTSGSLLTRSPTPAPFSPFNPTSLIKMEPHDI
# Method in brief: as §1
# ELK4 = target: T3, ELK4 (Homo sapiens, UniProt P28324-2 1-405); settings: protein: recombinant; tags: N-terminal GST; dsDNA, one strand shown
# T3 sequence: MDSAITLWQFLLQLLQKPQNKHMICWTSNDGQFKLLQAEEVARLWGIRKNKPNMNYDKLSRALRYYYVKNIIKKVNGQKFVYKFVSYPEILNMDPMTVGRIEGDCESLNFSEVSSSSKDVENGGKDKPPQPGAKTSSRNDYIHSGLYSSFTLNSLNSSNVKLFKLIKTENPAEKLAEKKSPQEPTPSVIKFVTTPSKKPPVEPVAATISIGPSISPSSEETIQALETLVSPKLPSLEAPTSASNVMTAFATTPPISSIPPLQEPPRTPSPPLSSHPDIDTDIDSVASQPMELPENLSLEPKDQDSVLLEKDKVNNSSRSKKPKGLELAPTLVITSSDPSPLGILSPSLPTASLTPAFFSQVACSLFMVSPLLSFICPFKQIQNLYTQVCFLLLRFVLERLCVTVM
# Method in brief: as §1
# ETV2 = target: T4, ETV2 (Homo sapiens, UniProt O00321 1-342); settings: protein: recombinant; tags: N-terminal GST; dsDNA, one strand shown
# T4 sequence: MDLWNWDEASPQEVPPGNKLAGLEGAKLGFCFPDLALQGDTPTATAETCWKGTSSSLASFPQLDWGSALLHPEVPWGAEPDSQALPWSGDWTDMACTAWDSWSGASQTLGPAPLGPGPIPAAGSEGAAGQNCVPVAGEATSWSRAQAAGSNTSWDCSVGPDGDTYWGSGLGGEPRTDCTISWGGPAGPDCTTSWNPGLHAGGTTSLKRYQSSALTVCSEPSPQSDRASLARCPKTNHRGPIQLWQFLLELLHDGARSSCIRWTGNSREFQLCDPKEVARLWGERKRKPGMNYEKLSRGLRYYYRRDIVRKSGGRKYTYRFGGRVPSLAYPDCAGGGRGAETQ
# Method in brief: as §1
# ELF3 = target: T5, ELF3 (Homo sapiens, UniProt P78545 1-371); settings: protein: recombinant; tags: N-terminal GST; dsDNA, one strand shown
# T5 sequence: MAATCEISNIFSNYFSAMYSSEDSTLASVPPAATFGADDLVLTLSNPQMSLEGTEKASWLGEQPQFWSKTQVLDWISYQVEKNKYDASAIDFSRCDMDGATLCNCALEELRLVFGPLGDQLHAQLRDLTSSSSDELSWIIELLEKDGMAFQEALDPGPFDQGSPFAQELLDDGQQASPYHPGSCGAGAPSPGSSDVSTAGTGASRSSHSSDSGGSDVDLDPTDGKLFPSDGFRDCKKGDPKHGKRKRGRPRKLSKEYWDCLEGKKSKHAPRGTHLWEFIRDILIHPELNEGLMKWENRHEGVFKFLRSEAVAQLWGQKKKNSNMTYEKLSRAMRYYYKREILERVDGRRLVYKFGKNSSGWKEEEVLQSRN
# Method in brief: as §1
# CRX = CRX (Homo sapiens, UniProt O43186 1-299); settings: protein: recombinant; tags: N-terminal GST; dsDNA, one strand shown
# CRX, sequence (O43186 whole entry): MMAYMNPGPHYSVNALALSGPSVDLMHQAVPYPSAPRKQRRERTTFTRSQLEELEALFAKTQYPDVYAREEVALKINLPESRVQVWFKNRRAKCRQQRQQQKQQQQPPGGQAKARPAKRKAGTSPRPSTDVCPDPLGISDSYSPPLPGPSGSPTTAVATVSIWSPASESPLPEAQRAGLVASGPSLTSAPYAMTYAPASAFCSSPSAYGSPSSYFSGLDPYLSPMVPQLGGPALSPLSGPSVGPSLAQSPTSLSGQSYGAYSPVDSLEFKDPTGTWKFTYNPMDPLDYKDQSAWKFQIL
# Method in brief: as §1
sequence,measurement,setting,value
TATGGG,binding signal,FEV,"1.13 fold enrichment (6-mer frequency, TF over GST control)"
same,binding signal,ETV5,"1.18 fold enrichment (6-mer frequency, TF over GST control)"
same,binding signal,HSF1,"1.1 fold enrichment (6-mer frequency, TF over GST control)"
same,binding signal,SPIC,"1.32 fold enrichment (6-mer frequency, TF over GST control)"
same,binding signal,ELF4,"1.18 fold enrichment (6-mer frequency, TF over GST control)"
same,binding signal,ELK4,"1.14 fold enrichment (6-mer frequency, TF over GST control)"
same,binding signal,ETV2,"1.11 fold enrichment (6-mer frequency, TF over GST control)"
same,binding signal,ELF3,"1.18 fold enrichment (6-mer frequency, TF over GST control)"
same,binding signal,CRX,"1.36 fold enrichment (6-mer frequency, TF over GST control)"
